# Only some compounds are listed: those with a hit (about 4.6% of all), similar ones and a draw of the others.
# D1 agonist: agonists of human D1 dopamine receptor; P21728; HEK293 T-REx D1 cells, calcium flux, agonist mode; activation, % at 2 µM; 1% of 360,000 active; AID 504660; further: 0% is about no effect
#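 Inducible HEK293 T-REx D1 cells, force-coupled to calcium signalling, were plated at 4000 cells/well with tetracycline and held overnight at 30 C. After no-wash calcium dye loading, compound-evoked calcium rise over 180 s flagged agonists.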
# D1 antag: antagonists of human D1 dopamine receptor; activity change, negative = inhibition, % at 10 µM; 3.2% of 360,000 active; AID 504652; P21728; HEK293 TREx D1 cells, calcium flux, dopamine EC80; hits give low values; in the data active means activity change below about -30%; further: on the % scale 0 is the no-effect control and ±100 the full control effect
#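 Allosteric or orthosteric antagonism assessed as attenuation of the calcium response to EC80 dopamine, added 180 s after compound, in induced HEK293 Trex D1 cells loaded with no-wash calcium dye.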
# D1 potentiator: potentiators of human D1 dopamine receptor; HEK293 TREx D1 cells, calcium flux, dopamine EC20 potentiation; potentiation, % at 10 µM; 0.036% of 360,000 active; AID 504651; in the data active means potentiation above about 30%; further: 0% is about no effect
# TRHR agonist: TRH receptor (human) agonism. 0.18% of 360,000 active. P34981. activation, % at 2 µM. TRHR cells, calcium flux fluo-8, FDSS agonist mode; further: 0% is about no effect
# Target sequence (P34981 whole entry, looked up): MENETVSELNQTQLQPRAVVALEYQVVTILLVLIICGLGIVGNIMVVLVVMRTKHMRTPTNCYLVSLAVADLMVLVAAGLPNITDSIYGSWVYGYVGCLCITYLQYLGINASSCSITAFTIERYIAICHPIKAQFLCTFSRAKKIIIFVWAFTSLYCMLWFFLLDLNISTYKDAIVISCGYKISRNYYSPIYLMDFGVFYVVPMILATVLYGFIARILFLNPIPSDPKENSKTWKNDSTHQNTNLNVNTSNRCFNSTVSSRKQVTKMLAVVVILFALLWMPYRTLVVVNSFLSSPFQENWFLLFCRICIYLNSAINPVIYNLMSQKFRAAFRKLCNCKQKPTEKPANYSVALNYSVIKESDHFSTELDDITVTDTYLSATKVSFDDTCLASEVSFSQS
#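 TRHR-expressing cells, plated overnight in medium with 10% serum, were loaded with fluo-8 calcium dye at room temperature. After a 10 s baseline, library compound was pin-added and calcium release was recorded kinetically (ex 480/em 530) as agonist response.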
# TRHR PAM: allosterically enhances the human TRH receptor. 0.66% of 360,000 active. AID 493056. P34981. enhancement, % at 2 µM. TRHR cells, fluo-8 calcium fluorescence, EC20 TRH enhancement; in the data active means enhancement above about 30%; further: 0% is about no effect
#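 Enhancer read-out: after compound pinning and an initial kinetic agonist-mode read, an EC20 of TRH (10 nM final) was injected and fluo-8 calcium signal (Ex 480/Em 530) followed at 1 s/cycle for 100 cycles in TRHR-expressing cells.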
# * hit, by the source's call; . = no result given. Unless noted, no stated cut-off is given here; in the data, active means activation above about 30%; inactive means the rest.
SMILES,D1 agonist,D1 antag,D1 potentiator,TRHR agonist,TRHR PAM
Cc1ccc(NC(=O)C(OC(=O)c2ccc(O)cc2)c2ccccc2)cc1Cl (stereo unspecified),7.6,-41.0*,2.8,0.8,-4.1
CC(=O)Cc1nsc(NC(=O)c2ccc(-c3cc(Cl)ccc3Cl)o2)n1,5.7,-12.8,9.2,-0.6,-9.2
COc1ccc(CNC(=O)COC(=O)Cc2ccc(Cl)cc2Cl)cc1,16.8,-47.1*,-4.0,-2.0,3.3
CCCS(=O)(=O)c1nc(S(=O)(=O)c2ccc(C)cc2)c(NCCCOC(C)C)s1,36.5*,-40.7*,-1.6,-0.8,5.7
CCC(CC)C(=O)Nc1nc2c(s1)CC(C)CC2 (stereo unspecified),32.7*,-20.0,-0.8,1.8,1.4
CC(=O)NS(=O)(=O)c1ccc(N=NN2CCCCCC2)cc1,-1.0,-0.3,4.8,0.3,-3.6
Nc1ccccc1OCCOc1ccccc1N,1.6,-3.5,3.8,-0.8,6.1
COC(=O)c1ccc(NC(=O)CC2C(=O)N(c3ccc(Cl)cc3)C(=O)N2Cc2cccs2)cc1 (stereo unspecified),1.0,-13.2,-2.9,0.6,2.7
CC1CCC2C(=O)N(c3cccc(OS(=O)(=O)c4ccccc4)c3)C(=O)C2C1 (stereo unspecified),13.0,-2.6,2.7,-1.1,-0.5
CCC(C)NC(=O)c1ccc2c(c1)N(Cc1cccc(Cl)c1)C(=O)c1ccccc1S2=O (stereo unspecified),3.5,-5.8,0.8,0.8,-10.7
CCOc1c(Cl)cc(CNCC(C)C)cc1OC,6.7,3.8,3.2,0.9,10.4
O=C(COC(=O)CNC(=O)c1ccc(Cl)cc1Cl)Nc1ccc(N2CCOCC2)cc1,2.0,-11.3,-6.9,-0.2,-6.1
COCCCNC(=O)C1CCN(c2nc3ccc(Cl)cc3[nH]2)CC1,0.2,-7.8,-2.5,0.1,6.5
Cc1cccn2c(=O)nc(SCC(=O)c3ccccc3)nc12,-1.8,-57.0*,-5.3,-0.1,2.0
Cc1ccccc1C(=O)NNC(=S)NC(=O)c1ccc(Cl)cc1Cl,157.7*,-52.2*,15.7,44.5*,-5.0
COc1cccc(NC(=O)c2ccc3c(c2)CCN3S(C)(=O)=O)c1,1.9,-11.0,5.0,-1.1,2.9
O=C(CSC(=S)N1CCCC1)NCCc1ccccc1,1.6,14.1,-5.9,-0.1,-5.1
CCOc1ccc(CNC(=O)C2=Cc3cc(Br)ccc3OC2)cc1OC,7.2,-37.5*,-3.0,-0.4,-3.2
CCOCCCNC(=O)C1CCN(c2nc3ccc(C)cc3[nH]2)CC1,0.2,-45.7*,4.5,-0.2,4.2
COc1ccc(OCC(O)CN2C(=O)c3ccccc3C2=O)cc1 (stereo unspecified),0.9,-0.5,2.7,-0.7,-1.3
Cc1cccc(N2CCN(C(=O)C3CCN(S(=O)(=O)c4cccs4)CC3)CC2)c1C,-2.6,-34.1*,-2.1,-1.7,-13.0
CCc1ccc(-c2cc(C(=O)N/N=C/c3c[nH]c4ccccc34)[nH]n2)cc1,2.7,-14.3,-5.8,-0.3,35.5*
Cc1[nH]c2ccccc2c1CN1CCC(Cc2ccccc2)CC1,90.1*,-62.5*,0.8,-3.2,0.8
Cc1nc2ccc(S(=O)(=O)Nc3ccc(-c4nc5cccnc5s4)cc3)cc2s1,-3.6,-54.5*,-4.8,-0.5,3.6
Cc1ccccc1NC(=O)CS(=O)(=O)c1cn(CC(=O)N2CCOCC2)c2ccccc12,1.5,6.8,-0.1,-0.1,0.7
SMILES,D1 agonist,D1 antag,D1 potentiator,TRHR agonist,TRHR PAM
CNC(=O)Nc1ccc2snnc2c1,7.7,-0.3,.,-0.7,15.7
CCOc1ccc(C(C)NC(=S)NCc2ccc(F)cc2)cc1 (stereo unspecified),58.6*,0.7,0.3,3.4,0.0
Cc1ccc(C)c(S(=O)(=O)c2nnn3c2nc(NCc2cccs2)c2sccc23)c1,4.1,-26.5,-7.7,0.8,-11.5
COc1ccc(CCNC(=O)CSc2cn(Cc3cccc(C)c3)c3ccccc23)cc1OC,34.3*,10.2,0.8,0.6,-3.7
O=C1/C(=C/c2cccc(O)c2)SC(=S)N1CC1CCCO1 (stereo unspecified),1.7,-24.4,-13.7,0.9,0.7
CCOC(=O)c1cn(Cc2ccc(Br)cc2)nn1,7.0,7.9,-6.2,-0.3,36.2*
CCOC(=O)C1CCN(C(c2cccs2)c2sc3nc(C)nn3c2O)CC1 (stereo unspecified),-0.2,2.6,-9.7,-0.5,-4.1
COc1ccc(Br)c2c1-c1nc(NC(=O)c3ccccc3SC)sc1C2,-1.5,-36.2*,-8.2,-1.0,-9.1
O=C(CN1CCCC1)N1c2ccccc2Sc2ccc(C(F)(F)F)cc21,0.9,11.2,-2.5,0.8,-2.5
CC(=O)c1ccc(S(=O)(=O)NCCCC(=O)NCCc2ccccn2)cc1,0.8,1.8,10.6,-0.1,10.3
COc1ccc(OC)c(NC(=O)c2nnn(Cc3ccc(Br)cc3F)c2N)c1,4.9,39.3,0.2,6.6,16.7
COc1ccc(-n2c(SC)nc3sc4c(c3c2=O)CCN(C)C4)cc1,2.4,2.2,-0.6,-0.1,-6.3
Cc1ccc(C)c(NC(=O)c2ccc(CN3CC(=O)N4CCCCC4C3=O)cc2)c1 (stereo unspecified),-0.2,14.8,0.5,0.1,17.3
Cc1ccc(C)c2c1c1ccccc1n2C,0.2,12.4,-4.5,-0.5,31.3*
CCn1c(CNc2ccc(Cl)cc2)nnc1SCC(=O)OC1CCCCC1,8.7,0.4,-4.1,0.0,-4.1
N#CC1=C(N)SC(N)=C(C#N)C1Cc1ccccc1,9.8,10.8,-5.0,3.8,22.2
CN(C)c1cccc(C(=O)NCCCn2ccc3ccccc32)c1,1.8,4.3,-12.2,-1.8,-1.4
COc1cc(C(=O)OCCCN(C)C)cc(OC)c1OC,1.0,-38.8*,-1.8,0.3,-6.0
Cc1ccccc1Cn1ccc(NC(=O)CCSc2nc(-c3ccco3)cc(C(F)(F)F)n2)n1,7.7,31.2,-1.9,0.3,-3.9
COC(=O)CC(NS(=O)(=O)c1cccs1)c1ccc2c(c1)OCO2 (stereo unspecified),0.3,-55.8*,4.0,0.6,-2.3
CCOC(=O)c1ccc(NC(=O)C(CC)CC)cc1,1.7,-7.1,-6.7,-0.1,-6.3
Cc1ccc(S(=O)(=O)N2CN(Cc3ccco3)c3nc4ccccc4nc32)cc1C,3.2,9.8,-3.0,0.3,-2.2
